# Results published in ChEMBL document CHEMBL4808148, “HDAC6 screening dataset using tau-based substrate in an enzymatic assay yields selective inhibitors and activators” (2021).
# Hit rate of the full screen: of about 5,600 compounds, about 390 (7%) showed an effect of 50% or more. The entries come from a sample that favours strong results as a whole.
# Biological target: T1, Protein deacetylase HDAC6 (Homo sapiens) (UniProt Q9UBN7)
# T1 sequence (whole entry): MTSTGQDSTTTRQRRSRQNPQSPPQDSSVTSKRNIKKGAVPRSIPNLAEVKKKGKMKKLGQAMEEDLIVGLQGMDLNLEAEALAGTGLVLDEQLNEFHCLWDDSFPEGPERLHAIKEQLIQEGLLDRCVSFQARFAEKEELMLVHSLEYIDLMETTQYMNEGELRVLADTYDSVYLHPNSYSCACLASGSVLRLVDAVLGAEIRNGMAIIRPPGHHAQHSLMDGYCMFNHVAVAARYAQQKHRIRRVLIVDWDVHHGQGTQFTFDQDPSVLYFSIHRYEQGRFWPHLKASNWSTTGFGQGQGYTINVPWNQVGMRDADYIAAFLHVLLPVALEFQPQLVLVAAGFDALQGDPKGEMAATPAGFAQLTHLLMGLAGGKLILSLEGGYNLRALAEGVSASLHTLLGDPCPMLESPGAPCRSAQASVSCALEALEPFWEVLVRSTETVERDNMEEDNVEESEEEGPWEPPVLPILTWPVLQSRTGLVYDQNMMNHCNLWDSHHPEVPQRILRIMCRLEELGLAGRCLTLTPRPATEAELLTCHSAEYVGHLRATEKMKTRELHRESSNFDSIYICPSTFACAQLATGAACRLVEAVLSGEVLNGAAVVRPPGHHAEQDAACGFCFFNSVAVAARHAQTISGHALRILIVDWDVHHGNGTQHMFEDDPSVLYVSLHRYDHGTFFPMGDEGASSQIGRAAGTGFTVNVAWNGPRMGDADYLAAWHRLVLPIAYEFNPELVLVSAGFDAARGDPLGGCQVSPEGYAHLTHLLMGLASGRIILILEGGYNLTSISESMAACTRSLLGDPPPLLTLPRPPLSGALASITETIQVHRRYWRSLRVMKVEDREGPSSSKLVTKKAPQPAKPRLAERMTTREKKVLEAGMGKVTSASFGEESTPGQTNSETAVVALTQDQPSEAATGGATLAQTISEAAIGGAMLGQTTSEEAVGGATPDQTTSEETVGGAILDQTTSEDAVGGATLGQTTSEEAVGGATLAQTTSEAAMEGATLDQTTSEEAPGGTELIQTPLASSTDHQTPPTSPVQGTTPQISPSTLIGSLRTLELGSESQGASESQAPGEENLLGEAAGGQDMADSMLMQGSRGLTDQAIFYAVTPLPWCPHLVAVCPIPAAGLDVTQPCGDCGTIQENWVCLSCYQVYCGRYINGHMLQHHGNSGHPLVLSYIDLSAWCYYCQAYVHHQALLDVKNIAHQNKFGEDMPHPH
# Details: at 10 µM
row,Structure (SMILES),inhibition [%]
1,CC(C)(COP(=O)(O)OP(=O)(O)OC[C@H]1O[C@@H](n2cnc3c(N)ncnc32)[C@H](O)[C@@H]1OP(=O)(O)O)[C@@H](O)C(=O)NCCC(=O)NCCS,15.2
2,COc1ccccc1N1CCN(CCn2c(=O)[nH]c3c([nH]c4ccccc43)c2=O)CC1,3.49
3,CCN(CC)CCOC(=O)C(Cc1cccc2ccccc12)CC1CCCO1 (centres undefined),2
4,O=c1[nH]cnc2nc[nH]c12,57.8
5,CC[C@H](CO)Nc1nc(NCc2ccc(-c3ccccn3)cc2)c2ncn(C(C)C)c2n1,22.9
6,Cn1c(NCCN(CCO)CCCc2ccc([N+](=O)[O-])cc2)cc(=O)n(C)c1=O,7.31
7,CCCn1c(=O)c2nc(-c3ccccc3)[nH]c2n(CCC)c1=O,-5.2
8,CO[C@@H]1COCC[C@@H]1N[C@@H]1CC[C@@](C(=O)N2CCc3ncc(C(F)(F)F)cc3C2)(C(C)C)C1,41.3
9,Cc1cc(-c2ccc3c(c2)CC[C@H]3N2CC3(CCN(C(=O)Cc4cn5cc(C)sc5n4)CC3)C2)ncn1,0.83
10,C[C@@H]1CC(=O)c2c(ccc3c2C(=O)c2cccc(O)c2C3=O)C1,113
11,COc1cc(C(=O)NCc2ccc(OCCN(C)C)cc2)cc(OC)c1OC,6.33
12,CC(C)=CCC/C(C)=C/CC/C(C)=C/CSc1ccccc1C(N)=O,-0.26
13,O=C1C(Cl)=C(NCCN2CCOCC2)C(=O)c2ncccc21,-2.93
14,OC[C@H]1O[C@@H](Oc2cc3c(O)cc(O)cc3[o+]c2-c2ccc(O)c(O)c2)[C@H](O)[C@@H](O)[C@@H]1O,27.8
15,Nc1nccc2c1ncn2[C@@H]1C=C(CO)[C@@H](O)[C@H]1O,-4.17
16,C[C@H](Nc1cc(-c2cnn(C)c2)cc(Nc2cnccn2)n1)c1ccc(F)cc1,3.96
17,COc1ccc(Cc2nc(O)c3c(C)nc([C@@H](CCCc4ccccc4)[C@@H](C)O)n3n2)cc1OC,-9.71
18,CN(Cc1ccc(C(C)(C)C)cc1)Cc1cccc2ccccc12,2.21
19,CCn1cc(C(=O)O)c(=O)c2ccc(-c3ccncc3)cc21,30.6
20,O=S(=O)(O)c1cc(O)ccc1O,-4.71
21,Cc1cc(C)c2c(c1)[C@@H](N(Cc1cc(C(F)(F)F)cc(C(F)(F)F)c1)c1nnn(C)n1)CCCN2C[C@H]1CC[C@H](C(=O)O)CC1,4.11
22,CC(C)(C)C1CCc2c(sc(NC(=O)c3ccco3)c2C(=O)O)C1 (centres undefined),102
23,COc1ccccc1C(=O)Nc1cc2c(cc1N1CCCC1)n(C)c(=O)n2C,46.1
24,Cn1cnnc1Sc1c([N+](=O)[O-])ncn1C,19.5
25,COc1cccc(-c2cc(NCc3ccc4c(c3)OCO4)nc(N)n2)c1,68.7
26,Nc1nc(N)c(N=O)c(OCC2CCCCC2)n1,81.8
27,CCCCC/C=C\C/C=C\C/C=C\CCCCC(=O)O,20.4

row,Structure (SMILES),inhibition [%]
1,O=C(CN1CCN(Cc2ccc3c(c2)OCO3)CC1)N1c2ccccc2Sc2ccccc21,8.76
2,CCCCCCCC[N+](C)(C)Cc1ccccc1,-8.69
3,O=c1[nH]c([C@@H]2CCCN2)nc2c1oc1ccc(Cl)cc12,-8.21
4,CC1(N)CCN(c2cnc(-c3cccc(Cl)c3Cl)c(N)n2)CC1,21.6
5,C[N+](C)(C)NCCC(=O)[O-],17.8
6,CCNC(=O)N1CCN(CCCC(c2ccc(F)cc2)c2ccc(F)cc2)CC1,-5.99
7,CC[C@H]1OC(=O)[C@@](C)(F)C(=O)[C@H](C)[C@@H](O[C@@H]2O[C@H](C)C[C@H](N(C)C)[C@H]2O)[C@](C)(OC)C[C@@H](C)C(=O)[C@H](C)[C@H]2N(CCCCn3cc(-c4cccc(N)c4)nn3)C(=O)O[C@]12C,17.2
8,COc1cccc(CCc2ccccc2OCC(CN(C)C)OC(=O)CCC(=O)O)c1 (centres undefined),-7
9,CCCCCC(O)c1cccc(OCc2ccc3ccccc3n2)c1 (centres undefined),70.6
10,CN1CCCN=C1COC(=O)C(O)(c1ccccc1)C1CCCCC1 (centres undefined),-6.61
11,CN1CCc2cccc3c2[C@H]1Cc1ccc(O)c(O)c1-3,-6.04
12,O=C(/C=C/c1cccnc1)c1ccncc1,2.24
13,N#CC(c1ccnc(OCc2ccc(CN3CCOCC3)cc2)n1)c1nc2ccccc2s1 (centres undefined),73.7
14,C/C(=N\N=C(/S)N/N=C(\S)Nc1ccccc1Cl)c1ccccn1,41.4
15,Clc1ccc(CCCOCCCN2CCCCC2)cc1,4.84
16,COc1ccc(-c2cc(=O)c3c(OC)c(OC)c(OC)c(OC)c3o2)cc1,44.4
17,O=C(NC1Cc2ccccc2N(C[C@@H](O)CO)C1=O)c1cc2cc(Cl)sc2[nH]1 (some centres undefined),-2.31
18,Nc1nc(O)c2c(n1)NCC(CNc1ccc(C(=O)N[C@@H](CCC(=O)O)C(=O)O)cc1)N2 (some centres undefined),-7.59
19,CC(C)C[C@H](NC(=O)[C@@H](Cc1c[nH]c2ccccc12)NC(=O)[C@H](Cc1ccc(O)cc1)NC(=O)[C@H](CO)NC(=O)[C@H](Cc1c[nH]c2ccccc12)NC(=O)[C@H](Cc1c[nH]cn1)NC(=O)[C@@H]1CCC(=O)N1)C(=O)N[C@@H](CCCNC(=N)N)C(=O)N1CCC[C@H]1C(=O)NCC(N)=O,-2.71
20,CCS(=O)(=O)c1cccc(-c2cc(C(=O)NC3CCN(C)CC3)c(C)c3[nH]c4ncc(C)cc4c23)c1,12.4
21,COc1ncc2cc(C(=O)Nc3cc(C(=O)NCc4cccc(Cl)c4)ccc3Cl)c(=O)[nH]c2n1,4.52
22,CCCOC(=O)c1ccc(O)cc1,73
23,CC(=O)[C@H]1CC[C@H]2[C@@H]3C[C@H](C)C4=CC(=O)CC[C@]4(C)[C@H]3[C@@H](O)C[C@]12C,19.3
24,C/C(=N\NC(=O)[C@@H]1C(=O)NC[C@H]1c1ccccc1)c1cccc(Br)c1,17.4
25,Cc1ccc(Oc2ccccc2-c2csc(N=C3NCCCN3)n2)c(C)c1,38.2
26,O=c1c2ccccc2oc2ccccc12,92.3
27,O=c1c(O)c(-c2cc(O)c(O)c(O)c2)oc2cc(O)cc(O)c12,100
